Most compounds without a hit are left out; they make up all but 1.9% or so of the library.
BRCT PPI red = disrupts BRCA1 BRCT binding to phosphoprotein, red fluorophore readout; P38398; BRCT-phosphopeptide binding, red fluorescence polarization; Potency, µM (series often up to 76.9 µM), for the others: at the top dose activity change, negative = inhibition, actives largely listed as inhibitors; hit rate 0.03% among 75,000; AID 892; also: % is scaled to controls: 0 for no effect and ±100 for the full control effect
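Fluorescence polarization: 100 nM His-tagged BRCA1 BRCT with 100 nM TAMRA-labelled phospho-BACH1 decapeptide, phosphate buffer pH 7.3 with 150 mM NaCl, DTT, 0.01% Tween 20; 12 min RT. Binding inhibition seen as FP decrease.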
BRCT inh green = blocks human BRCA1 BRCT binding to phosphopeptide, green readout; Potency, µM (series often up to 76.9 µM), inactives show top-dose activity change, negative = inhibition, most hits filed as inhibitors; hit rate 0.05% among 75,000; AID 875; BRCA1 BRCT-phosphopeptide binding, green fluorescence polarization;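 also: potency is read from the fitted curve at half-maximal effect; plate controls were peptide without protein for full effect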
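Compounds were incubated for 12 min at room temperature with a complex of 100 nM fluorescein-tagged pBACH1 decapeptide and 250 nM His-tagged BRCT protein. Buffer was phosphate pH 7.3 with EDTA, DTT and Tween 20. Disruption of binding lowers the polarization signal.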
ALOX15 inhib = 15-hLO (ALOX15) enzyme inhibition; P16050; purified 15hLO-1, xylenol orange hydroperoxide absorbance; Potency, µM (highest dose often 57.1 µM), for the others: top-dose activity change, negative = inhibition, actives largely listed as inhibitors; hit rate 1.4% among 74,000; also: potency is read from the fitted curve at half-maximal effect; % is scaled to controls: 0 for no effect and ±100 for the full control effect; nearly all actives have a fitted effect of over 55% in size
Target sequence (P16050 whole entry, looked up): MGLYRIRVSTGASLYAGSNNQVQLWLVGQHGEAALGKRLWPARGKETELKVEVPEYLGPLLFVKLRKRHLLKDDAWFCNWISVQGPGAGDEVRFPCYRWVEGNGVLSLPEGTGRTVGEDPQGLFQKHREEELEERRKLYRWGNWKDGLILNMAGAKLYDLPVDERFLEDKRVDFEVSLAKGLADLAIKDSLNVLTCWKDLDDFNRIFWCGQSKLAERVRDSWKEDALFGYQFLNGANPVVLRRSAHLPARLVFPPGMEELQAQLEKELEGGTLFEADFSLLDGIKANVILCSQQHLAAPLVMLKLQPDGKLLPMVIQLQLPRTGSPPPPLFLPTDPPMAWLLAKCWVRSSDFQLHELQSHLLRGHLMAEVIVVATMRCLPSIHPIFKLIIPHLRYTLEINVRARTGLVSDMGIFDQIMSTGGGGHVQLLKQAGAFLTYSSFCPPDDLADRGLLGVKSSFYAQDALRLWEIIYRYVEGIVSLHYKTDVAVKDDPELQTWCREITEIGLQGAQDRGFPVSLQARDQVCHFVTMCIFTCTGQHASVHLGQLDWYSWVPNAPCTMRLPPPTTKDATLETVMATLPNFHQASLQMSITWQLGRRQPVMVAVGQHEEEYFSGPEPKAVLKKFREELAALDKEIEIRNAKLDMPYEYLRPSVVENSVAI
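Purified human 15hLO-1 (40 nM final) in 25 mM Hepes pH 7.5, 0.01% Triton X-100 was preincubated with compound 15 min at room temperature, then reacted 6 min with 50 uM arachidonic acid; hydroperoxide detected by Fe-XO, 573/405 nm absorbance ratio.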
Hsp90 Hop PPI = changes Hsp90-Hop TPR2A binding signal, up or down | AlphaScreen TPR2A-His6 binding biotin-Hsp90 C-terminal peptide | Potency, µM (series often up to 57 µM), for the others: at the highest dose activity change, negative = inhibition | hit rate 0.44% among 71,000; active = well fitted curve in either direction with a large enough effect; inconclusive = small, poorly fitted or top-dose-only effect, or another doubt; also: potency is read from the fitted curve at half-maximal effect; % is scaled to controls: 0 for no effect and ±100 for the full control effect
TsaE inh = YjeE (TsaE) inhibition, E. coli; AID 605; Potency, µM; P0AF67; purified YjeE enzyme, qHTS inhibition assay; hit rate 0.05% among 71,000
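Purified YjeE (10 uM) with BODIPY Texas Red-labeled ADP probe (2 uM); compounds pin-transferred, 15 min at room temperature. Binding inhibition read as decreased fluorescence polarization; ADP titration as control.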
DNA Pol III inh = blocks replication by bacterial DNA polymerase III holoenzyme | hit rate 0.25% among 71,000 | Potency, µM (doses to about 57.1 µM), for the others: at the highest dose activity change, negative = inhibition | reconstituted DNA polymerase III holoenzyme replication, biochemical | AID 603; also: potency is read from the fitted curve at half-maximal effect; % is scaled to controls: 0 for no effect and ±100 for the full control effect
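Reconstituted *E. coli* holoenzyme (0.35 nM Pol III, 1 nM beta, 154 nM SSB, 2 nM primase) was preincubated with compound for 15 min at RT. Synthesis on 1.4 nM ssM13Gori ran 35 min, then was stopped with PicoGreen/EDTA and read as dsDNA fluorescence.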
Active calls of the source: *; i = inactive; ? = inconclusive; nt = no result given; ! = not confirmed by another sample; [ ] = remark or other dose. Unless noted, calls follow the shape of the dose curve; as a rule, active = well fitted curve in the direction sought with a large enough effect; inconclusive = small, poorly fitted or top-dose-only effect, or another doubt; inactive = no such curve, though single readings can be large; an effect the other way counts as inactive or inconclusive.

SMILES | BRCT PPI red | BRCT inh green | ALOX15 inhib | Hsp90 Hop PPI | TsaE inh | DNA Pol III inh
C=CC(C1=CC(=O)C(OC)=C(OC)C1=O)c1ccccc1 (configuration not stated) | -3% | -1% | ? | nt | nt | nt
O=C(Nc1nc(-c2ccco2)c(-c2ccco2)s1)C1CC(=O)N(c2ccc3c(c2)OCCO3)C1 (configuration not stated) | ? | ? | 2.5µM* | ? | i | 10µM*
CN(C)c1ccc2nc3c(C(=O)O)cc(=O)c(O)c-3oc2c1 | -2%[15.4 µM] | -2%[15.4 µM] | -18%[11.4 µM] | -20%[11 µM] | i | 3.2µM*
CC1(NC[C@@H](O)COc2cccc3[nH]ccc23)CCC(C(C)(C)NC(=O)CBr)CC1 (some centres not stated) | nt | nt | nt | -16% | i | -1%
COC(=O)CSCc1nc2ccccc2[nH]c1=O | -1% | 20% | 13µM* | ? | i | -10%
O=C(OCc1nnc(-c2ccc(Cl)cc2)o1)c1ccncc1 | -2% | 1% | 4% | -1% | i | 4%
c1cncc(CNc2nc(-c3ccoc3)nc3ccccc23)c1 | 1% | 2% | ? | -10% | i | -12%
COc1cccc(C(=O)N2CCN(C(=O)c3cccc(F)c3)CC2)c1 | -1% | -1% | 7% | 1% | i | -4%
[O-][N+]1=c2ccc(Nc3ccccc3)cc2=NC12CCCCC2 | 0% | -5% | 3.2µM* | ? | i | -10%
CCOC(=O)c1nn(-c2ccc(OC)cc2)c(=O)c2c(N)scc12 | -2% | -2% | 7.9µM* | -13% | i | -2%
CC1CN(Cc2nc3c(c(=O)n(C)c(=O)n3C)n2CC(=O)c2ccccc2)CC(C)O1 (configuration not stated) | 1% | -4% | 7% | -7% | i | -3%
CCn1c(CSc2nnc3ccccn23)nc2cc(C(=O)O)ccc21 | -22% | 1% | 9% | -5% | i | -4%
NC(=O)c1cccc2c3c([nH]c12)CCCC3 | -1% | -4% | 3.2µM* | ? | i | 2%
Cc1nc(NCCO)c2nc(-c3ccccc3)n(CCN(C)C)c2n1 | -4% | -2% | 32µM* | -5% | i | -9%
CC(=O)N1CCN(c2ccc(NCc3ccc(F)cc3)cc2)CC1 | 1% | -3% | 10µM* | -11% | i | 2%
Cc1cc(NC(=O)CSc2nc3c(c(-c4cccnc4)c2C#N)CCC3)no1 | 2% | 0% | -5%[11.4 µM] | -1%[11 µM] | i | 3.2µM*
CC(=O)Nc1ccc(NC(C)=O)s1 | -1% | -4% | 20µM* | -1% | i | -6%
O=C(Cc1ccc(Cl)cc1)Nc1ccc(-c2nnc(-c3ccco3)o2)cc1 | 0% | 2% | -9% | -3% | i | 20µM*
CC(C)[C@@H](CC(=O)N[C@@H]1CCCC[C@H]1C(=O)N[C@H](CC(=O)N[C@@H](CCC(=O)O)CC(=O)O)Cc1c[nH]c2ccccc12)NC(=O)C[C@H](Cc1c[nH]c2ccccc12)NC(=O)[C@@H]1CNCC[C@H]1N | nt | nt | nt | 16µM* | i | -4%
CC(=O)Oc1cc(-c2coc3cc(OC(C)=O)c(OC(C)=O)c(OC(C)=O)c3c2=O)cc(OC(C)=O)c1OC(C)=O | 0% | -1%[3.08 µM] | 16µM* | nt | nt | nt
NCCC[C@@](N)(C(=O)O)C(F)F | 2% | -3% | -7% | -2% | i | 2%
O=C(Nc1ccc2c(c1)OCO2)N1CCN(C/C=C/c2ccccc2)CC1 | -1% | -2% | 32µM* | ? | i | -6%
CC(C)(C)C(=O)[C@H]([C@@H](c1ccccc1)N1CCOCC1)N1CCOCC1 | 0%[15.4 µM] | -3%[15.4 µM] | 10%[11.4 µM] | 2%[11 µM] | i | -12%[11.4 µM]
C[C@@H]1C(=O)N(C)C(=O)c2nc[nH]c21 | -3% | -2% | 4% | -2% | i | -6%
C[C@H](N)C1CCC(C(=O)Nc2ccncc2)CC1 (some centres not stated) | -2% | -2% | -2% | -4% | i | -7%
SMILES | BRCT PPI red | BRCT inh green | ALOX15 inhib | Hsp90 Hop PPI | TsaE inh | DNA Pol III inh
O=C(O)c1cc(S(=O)(=O)Nc2cccc(F)c2)ccc1Cl | 0% | 0% | 1% | nt | nt | nt
OC[C@@H]1O[C@@H](n2cnc3c(NCCc4ccccc4)ncnc32)[C@@H](O)[C@H]1O | nt | nt | nt | -8% | i | -5%
O=C(O)CCC(=O)Nc1ccc(C(=O)OC2CCCCC2)cc1 | 0% | -4% | -2% | 0% | i | -2%
CCOC(=O)N1CCN(c2cc(NCCC(=O)O)c3c4c(onc24)-c2ccccc2C3=O)CC1 | -9% | -2% | -5% | ? | i | -24%
O=C(CSc1nnc(C2COc3ccccc3O2)o1)Nc1nccs1 (configuration not stated) | 1% | 0% | 88% | 13µM* | i | 4%
O=C(O)/C=C/c1ccc(O)c(O)c1 | -2% | 2% | -5% | nt | nt | nt
CC(=O)C1=C(C)NC(SCC(=O)c2cc(Cl)ccc2Cl)=C(C#N)C1c1ccco1 (configuration not stated) | 1% | 5% | 4µM* | 7% | i | -15%
Cn1c(NCc2cccc(Br)c2)nc2ccccc21 | 0% | -1% | 10µM* | -9% | i | -7%
CN1CCN(c2ncncc2-c2ccoc2)CC1 | -1% | 1% | 32µM* | -3% | i | -7%
CCOC(=O)C1=C(C)NC(=O)NC1c1ccc(OCC(=O)OC)c(OC)c1 (configuration not stated) | 0% | 0% | 11% | -2% | i | -4%
O=c1cc(O)cc(/C=C\c2ccc(O)c(O)c2)o1 | -8% | 5% | 0.79µM* | 13µM* | i | 6.3µM*
COc1ccc(CNc2cc(-c3ccccc3Cl)ncn2)c(OC)c1 | -1% | -2% | -1% | -2% | i | 1%
CC(/C=C/C=C(C)/C=C/C(=O)O)=C\C=C\C=C(C)\C=C\C=C(C)\C=C\C(=O)O | -3% | -5% | ? | 0% | i | 2.5µM*
CSc1nc(-c2ccco2)nn1S(=O)(=O)c1ccc(C)cc1 | -2% | -1% | 25µM* | -4% | i | -2%
CNC(=O)[C@@H]1O[C@@H](n2cnc3c(N)ncnc32)[C@@H](O)[C@H]1O | -2% | -2% | -4% | ? | i | -2%
O=C1c2cc([N+](=O)[O-])ccc2-c2ccc3c4ccc5c6c(ccc(c7ccc1c2c73)c64)C(=O)c1cc([N+](=O)[O-])ccc1-5 | -7%[15.4 µM] | -4%[15.4 µM] | -17%[11.4 µM] | ? | i | 4µM*
COC(=O)COc1ccc(S(=O)(=O)NCCC2=CCCCC2)cc1 | -1% | -1% | -6% | 1% | i | -5%
CN(C)CCCN=c1c2ccccc2n(C)c2[nH]c(=O)n(C)c(=O)c12 | 0%[15.4 µM] | -2%[15.4 µM] | 8%[11.4 µM] | -5%[11 µM] | i | -22%[11.4 µM]
N#CC1=C(N)C2=C(N3CCCCC3)CCCC2C1(C#N)C#N (configuration not stated) | -8% | -5% | 13µM* | -19% | i | -21%
Cc1ccc(N)cc1O | 0% | 1% | -28% | -13% | i | -3%
Oc1ccc(Cc2nccc3cc(O)c(O)cc23)cc1O | 1%[15.4 µM] | -8%[15.4 µM] | ? | -7%[11 µM] | i | -28%[11.4 µM]
O=C1C(C=NCCCN2CCCC2=O)=C(O)c2ccccc21 | -1% | -3% | 2% | 2% | i | -1%

High-throughput results: PubChem BioAssay, National Center for Advancing Translational Sciences (NCATS)
